# Screening results (PubChem BioAssay)
# CYP2C9 inh = blockers of cytochrome P450 2C9 activity – biochemical, luminescence, ADME assay, primary screen; CYP2C9 Supersomes, luciferin-H conversion; inhibition, % at 5 µM; hit rate 20% among 96,000; AID 777, 2007;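 active means blocking of liver enzyme CYP2C9 beyond about 50% at 5 µM, limit read from the data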
# Target sequence (P11712 whole entry, looked up): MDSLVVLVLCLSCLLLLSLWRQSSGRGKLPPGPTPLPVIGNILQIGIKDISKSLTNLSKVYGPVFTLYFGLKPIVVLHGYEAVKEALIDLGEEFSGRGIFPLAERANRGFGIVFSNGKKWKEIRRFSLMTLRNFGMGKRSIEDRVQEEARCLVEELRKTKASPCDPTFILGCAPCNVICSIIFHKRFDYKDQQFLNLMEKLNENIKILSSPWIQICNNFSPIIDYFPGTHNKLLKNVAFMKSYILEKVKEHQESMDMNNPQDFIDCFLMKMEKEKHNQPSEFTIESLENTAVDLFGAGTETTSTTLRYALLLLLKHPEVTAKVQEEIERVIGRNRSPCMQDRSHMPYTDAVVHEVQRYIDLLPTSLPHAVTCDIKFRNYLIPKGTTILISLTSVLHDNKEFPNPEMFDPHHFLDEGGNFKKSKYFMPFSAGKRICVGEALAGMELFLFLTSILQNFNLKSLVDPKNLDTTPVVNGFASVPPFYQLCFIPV
# CYP2C9 act = human CYP2C9 activators, primary screen, biochemical, luminescence. Cytochrome P450 2C9 (Homo sapiens), P11712. recombinant CYP2C9, luciferin-H conversion; stronger effect = higher value; factor 1 = untreated enzyme, 0 = blocked. activation factor at 5 µM. hit rate 1.4% among 96,000. AID 1024, 2008;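 active means activation factor of 2 or more for CYP2C9 at a 5 µM dose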;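 further: 0 = sulfaphenazole-blocked wells and 1 = vehicle-only wells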
# CYP2C19 inhib = blockers of cytochrome P450 2C19 activity – biochemical, luminescence, ADME assay, primary screen; CYP2C19 Supersomes, luciferin-H EGE luminescence, 30 min; hit rate 21% among 96,000; P33261; AID 778, 2007; inhibition, % at 5 µM;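 active means CYP2C19 inhibition above a set limit at 5 µM in the primary screen, cut at about 50% in these data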;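 further: plate controls were negative control wells for no effect and 2.5 mM tranylcypromine positive control for full effect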
# PostGolgi yeast = phenotypic screen on post-Golgi transport, primary screen. hit rate 0.9% among 98,000. post-Golgi transport phenotypic cell assay. inhibition, % at 10 µM;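 further: yeast cells grown in 1536-well plates; yeast grown about 18 h at 30C before absorbance read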
# PostGolgi ctrl = growth inhibition of yeast control strain, primary screen, counter-screen for post-Golgi transport modulator project | hit rate 5% among 98,000 | inhibition, % at 10 µM | efflux-deficient yeast background strain, growth absorbance A615, 16 h
# CYP2C19 activ = human CYP2C19 activators, primary screen, biochemical, luminescence; recombinant CYP2C19, luciferin-H EGE luminescence; stronger effect = higher value; 0 = fully inhibited enzyme, 1 = untreated enzyme; activation factor at 5 µM; Cytochrome P450 2C19 (Homo sapiens), P33261; 96,000 tested, under 10 active; AID 1025, 2008;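 active means activation factor of at least 2 at 5 µM in the primary screen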;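 further: 0 = wells with 2.5 mM tranylcypromine and 1 = vehicle-only wells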
# Active calls of the source: *; . = not tested or not shown. A selection follows. Unless noted, no stated cut-off is given here; in the data, active means inhibition above about 30%; inactive means the rest.
SMILES,CYP2C9 inh,CYP2C9 act,CYP2C19 inhib,PostGolgi yeast,PostGolgi ctrl,CYP2C19 activ
CC(C)(C)N1CC(c2nc3ccccc3n2Cc2ccccc2)CC1=O (stereo unspecified),79*,0.2,50,-1,11,0.5
O=S(=O)(Nc1nc2ccccc2nc1Nc1ccc2c(c1)OCCO2)c1cccs1,93*,0.1,14,-1,19,0.9
COCc1nnc(NS(=O)(=O)c2ccc(NC(C)=O)cc2)s1,34,0.7,1,12,-2,1
Cc1cc(-c2nnc3n2N=C(C(C)(C)C)CS3)n[nH]1,0,1,9,-1,34*,0.9
O=C(NCc1ccco1)c1cnn2c(C(F)(F)F)cc(-c3ccccc3)nc12,42,0.6,1,16,25,1
CCS(=O)(=O)Nc1ccc(C2=NN(C(=O)c3ccco3)C(c3ccc(C)cc3)C2)cc1 (stereo unspecified),42,0.6,32,-4,-5,0.7
Cc1ccc(C2CC(=O)Nc3cc4c(cc32)OCCO4)s1 (stereo unspecified),35,0.7,9,-1,16,0.9
Cn1c(Sc2ccc(Br)cc2)c(C=O)c2ccccc21,50,0.5,27,-2,32*,0.7
Cc1ccc(C(=O)Nn2cnc3scc(-c4cccs4)c3c2=O)c(O)c1,36,0.6,-10,-2,20,1.1
CN1CCC(N(C)C(=O)c2ccccc2Nc2ccc(SC(F)F)cc2)CC1,12,0.9,7,2,11,0.9
O=C(CSc1nnc(-c2cnccn2)n1Cc1ccco1)c1ccc(Cl)cc1,59*,0.4,27,-7,9,0.7
CC(=O)NCc1nc2ccccc2n1Cc1ccccc1C,-8,1.1,16,-3,1,0.8
CC(NC(=O)Cn1cc2c(n1)CCCCC2)c1ccccc1 (stereo unspecified),4,1,-1,4,12,1
CCCC/C(C)=N/NC(=O)C(=O)NCCc1ccccc1,15,0.8,2,5,18,1
Cc1cccc(OCC(=O)Nc2cccc(O)c2)c1,22,0.8,79*,8,0,0.2
CC(O)C1CCC2C3CC[C@H]4CC(O)CCC4(C)C3CC3(OCCO3)C12C (stereo partly specified),3,1,12,11,33*,0.9
Cc1nnc(NC(=O)c2c(F)c(F)c(F)c(F)c2F)s1,-7,1.1,-14,-2,3,1.1
CCCCCc1c(C)nc(Nc2ccccc2)[nH]c1=O,12,0.9,42,12,24,0.6
COC(=O)c1cc(Br)c(=O)n(CCc2ccc(O)cc2)c1,10,0.9,52*,-3,6,0.5
O=C(OCc1cccs1)c1ccccc1NS(=O)(=O)c1ccc2c(c1)OCCO2,24,0.8,60*,-8,27,0.4
CCCNC(=O)c1c(C)cc(=O)oc1C,-4,1,-11,11,2,1.1
Cc1ccccc1NC(=S)NNc1ncc(C(F)(F)F)cc1Cl,-17,1.2,77*,-6,1,0.2
O=C(O)COc1ccc2c3c(c(=O)oc2c1)CCC3,4,1,-2,9,7,1
CCc1nc(NCCc2ccccn2)c2nnn(Cc3ccccc3F)c2n1,67*,0.3,69*,-8,15,0.3
COc1cc(/C=C2/SC(=O)N(Cc3ccccc3)C2=O)ccc1OCc1ccncc1,82*,0.2,80*,0,19,0.2
SMILES,CYP2C9 inh,CYP2C9 act,CYP2C19 inhib,PostGolgi yeast,PostGolgi ctrl,CYP2C19 activ
O=C(NCc1ccc2c(c1)OCO2)c1ccc2c(c1)OCCO2,78*,0.2,88*,-6,-9,0.1
CCn1c(SCC(=O)OC2CCCCC2)nnc1-c1ccncc1,41,0.6,88*,-9,8,0.1
Cn1cnnc1SCC(=O)n1c2ccccc2c2ccccc21,2,1,34,-1,5,0.7
Cc1onc(-c2ccccc2)c1C(=O)Nc1c(C)n(C)n(-c2ccccc2)c1=O,-12,1.1,-8,-9,14,1.1
COc1cc(C2=NOC(C(=O)Nc3ccc(C)cc3)C2)cc(OC)c1OC (stereo unspecified),12,0.9,40,15,31*,0.6
C[N+](C)(C)CCCC(=O)c1ccc2c(c1)OCO2,7,0.9,9,-4,2,0.9
CCOC(=O)Nc1c(O)ccc2oc(C)c(-c3ccccc3)c12,24,0.8,21,12,18,0.8
CC(=O)Nc1ccc2c(c1)C(=O)c1ccccc1C2=O,63*,0.4,30,2,14,0.7
Cc1ccc(N=Nc2c(=O)[nH]n3c(=O)cc(C)[nH]c23)cc1,28,0.7,22,-1,4,0.8
COc1cc2c(cc1OC)C(C)N(C(=O)CCN1C(=O)C3C4C=CC(C4)C3C1=O)CC2 (stereo unspecified),-2,1,-4,6,-3,1
CCc1nc(NCCN)c(C#N)c2c1CSC(C)(C)C2,35,0.6,14,-7,4,0.9
CCOC(=O)C1=C(C)OC(N)=C(C#N)C1c1cc2c(cc1Br)OCO2 (stereo unspecified),42,0.6,93*,11,8,0.1
COc1ccc(C(=O)COC(=O)Cn2nnc3ccccc32)cc1Br,-20,1.2,-7,-15,9,1.1
CC(c1ccccc1)C1CC(=O)N(C2CCCCC2)C1=O (stereo unspecified),10,0.9,25,14,-5,0.7
CCOC(=O)c1c(C)nc2sc3c(c2c1-c1ccc(OC)cc1)NC(c1ccccc1)NC3=O (stereo unspecified),.,.,.,-5,4,.
COc1ccc(-c2nn3c(COc4ccccc4)nnc3s2)cc1OC,58*,0.4,28,0,24,0.7
O=C(CSc1nnc(-c2cccnc2)n1-c1ccccc1)NCc1ccc2c(c1)OCO2,18,0.8,-2,3,17,1
Cc1ccc(-n2nnnc2C(Cl)(Cl)c2nnnn2-c2ccc(C)cc2)cc1,-6,1.1,-17,108*,100*,1.2
Cc1ccc(-c2nc3ccccn3c2NCc2ccc3c(c2)OCO3)cc1,72*,0.3,80*,-2,23,0.2
CCOC(=O)Cc1csc(NC(=O)c2sc3nc4ccc(CC)cc4cc3c2N)n1,63*,0.4,41,-6,-16,0.6
O=C(c1ccc(-c2ccccc2)cc1)N1CCN(Cc2ccccn2)CC1,-9,1.1,-4,3,-3,1
COC(=O)/C=C1/S/C(=N/NC(=O)c2ccccc2)NC1=O,29,0.7,-9,-7,-2,1.1
Cc1cc(C)nc(N(C#N)CCOc2ccccc2)n1,-52,1.5,44,8,23,0.6
Cc1cc2c3c(c1C)C1(C(=O)N3C(C)(C)CC2C)C(C#N)=C(N)OC2=C1C(=O)CC(C)(C)C2 (stereo unspecified),34,0.7,24,-4,2,0.8
CC(=O)C1=NOC(CNC(=O)c2c(-c3ccccc3Cl)noc2C)C1 (stereo unspecified),7,0.9,10,7,-2,0.9
